Molecules are shown by their SMILES. Calls of active or inactive are those of the source. No rule for the calls is given here.

The nature of experiment [1]: enhancers of glutamate uptake in motor neurons, MN-1 cell line (AID 1612).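 Also: tested at 1 µM final; 0% = mean of DMSO vehicle wells on each plate; positive means more glutamate uptake than control and negative means less.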 The conditions noted are these: MN-1 motor neuron cells, stronger effect = higher value.
Experiment [2] in a line: suppressors of polyglutamine aggregation in yeast, 75Q-TubH (AID 1616). To be noted: S. cerevisiae 75Q-TubH polyglutamine aggregation suppression; stronger effect = higher value.
The nature of experiment [3]: circadian clock period modulators, cell-based, LOPAC library, luminescence reporter (AID 2774).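 Also: values are relative to mean of DMSO wells on each plate.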 The conditions noted are these: circadian reporter cells, at 7 µM, actives lie on both sides.
Experiment [4] can be described thus: hESC survival regulators, cell-based (AID 493140).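 Also: cells exposed to compounds for four days before counting.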 The conditions noted are these: human embryonic stem cell survival screen; stronger effect = higher value.

As to `Oc1ccc(Cl)c2cccnc12`, the glutamate uptake change in experiment [1] stood at 42.4%. The molecule further came in with an aggregation suppression score in experiment [2] of 0.0533.
Turning to `Cc1nc2sccn2c(=O)c1CCN1CCC(=C(c2ccc(F)cc2)c2ccc(F)cc2)CC1`, the glutamate uptake change in experiment [1] stood at 29.6%. Further, the aggregation suppression score in experiment [2] was 1.39. For the same molecule, the period change in experiment [3] is 0.08 h (inactive).
As for `Nc1nc(=S)c2[nH]cnc2[nH]1`, the glutamate uptake change in experiment [1] is -1.16%. The molecule also showed an aggregation suppression score in experiment [2] of 1.86.
For `Cc1ccc(C(C)C)cc2c(C)ccc1-2` the same measures were 4.08% and -1.39.
With `O=C1C(O)=C(O)C(=O)C(O)=C1O`, the glutamate uptake change in experiment [1] came out at 5.54%. For the same molecule, the aggregation suppression score in experiment [2] stood at 1.42. Further, the survival in experiment [4] was 4.75 (inactive).
`CN(Cc1cc(Br)cc(Br)c1N)C1CCCCC1`: in experiment [1], the glutamate uptake change was -11.2%. The aggregation suppression score in experiment [2] was determined as 1.07.
For `CSc1ccc2c(c1)C(N1CCN(C)CC1)Cc1ccccc1S2` (stereo unspecified), the glutamate uptake change in experiment [1] came to 5.12%. Further, the aggregation suppression score in experiment [2] was 1.18. Also, the period change in experiment [3] was 0.085 h (inactive). Also, the survival in experiment [4] was 1.5 (inactive).
For `CN(C)CCCN1c2ccccc2Sc2ccc(C(F)(F)F)cc21`, the glutamate uptake change in experiment [1] was 10.7%. In experiment [2], this molecule had an aggregation suppression score of 1.05. Also, the period change in experiment [3] is -0.13 h (inactive). Also, in experiment [4], the survival is 5.42 (inactive).
Consider `O=C1OC(c2ccc(O)cc2)(c2ccc(O)cc2)c2ccccc21`, for which the glutamate uptake change in experiment [1] was -16.5%. This molecule also gave an aggregation suppression score in experiment [2] of 1.31.
In the case of `O=C(OCc1ccccc1)c1ccccc1`, the glutamate uptake change in experiment [1] stood at 36%. This molecule also yielded an aggregation suppression score in experiment [2] of 0.363.
In the case of `Cc1cc(N)c2ccccc2[n+]1CCCCCCCCCC[n+]1c(C)cc(N)c2ccccc21`, the glutamate uptake change in experiment [1] was 12.9%. The same molecule gave an aggregation suppression score in experiment [2] of 0.0487. Moreover, the period change in experiment [3] is 0.12 h (inactive). Further, the survival in experiment [4] is 0.167 (inactive).
For `CN(C)CCC=C1c2ccccc2C=Cc2ccccc21`, the glutamate uptake change in experiment [1] was -6.52%. In experiment [2], this molecule came in with an aggregation suppression score of 1.07. Besides, the period change in experiment [3] is 0.095 h (inactive). In addition, in experiment [4], the survival was 2.75 (inactive).
As for `CN(C)CCCN1c2ccccc2Sc2ccccc21`, the glutamate uptake change in experiment [1] stood at 20.4%. For the same molecule, the aggregation suppression score in experiment [2] stood at 1.03. The period change in experiment [3] was -0.355 h (inactive). Also, in experiment [4], the survival is 1.08 (inactive).
With `CCCCOc1cc(C(=O)NCCN(CC)CC)c2ccccc2n1`, the glutamate uptake change in experiment [1] was -13.8%. In addition, the aggregation suppression score in experiment [2] was determined as 1.32. Also, the survival in experiment [4] is 7.17 (inactive).

The values are drawn from PubChem BioAssay.
